Potency and outcome data for twelve molecules are collected here from PubChem BioAssay (Tox21).

Test [1] can be described thus: qHTS assay to identify small molecule agonists of the vitamin D receptor (VDR) signaling pathway - cell viability counter screen (AID 743224). Note: series mostly up to about 63 µM; nearly all actives have a fitted effect of over 50% in size. In outline:
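In parallel with the bla FRET readout, cytotoxicity toward VDR-bla cells after 16 h compound exposure was assessed by CellTiter-Glo, with luminescence recorded after a 30 min room-temperature incubation.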

Test [2] is described as follows: qHTS assay to identify small molecule antagonists of the vitamin D receptor (VDR) signaling pathway - cell viability counter screen (AID 743225). Note: nearly all actives have a fitted effect of over 50% in size. In outline:
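Viability counter screen run in the same wells as the beta-lactamase reporter assay: HEK 293T VDR-UAS-bla cells, 16 h compound exposure at 37C with 3 nM (final) 1-alpha,25-dihydroxyvitamin D3. CellTiter-Glo luminescence, 30 min, room temperature.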
In general terms: qHTS replaces the single test concentration by a dilution series.

Test [3] is described as follows: qHTS assay to identify small molecule agonists of the NFkB signaling pathway - cell viability counter screen (AID 1159515; calls by dose curve; note: series mostly up to about 61 µM; nearly all actives have a fitted effect of over 55% in size). In outline:
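Plate 2,000 NFkB-bla ME-180 cells/well; incubate overnight. Add compounds, 5 hr at 37 C. Add FRET substrate, 1.5 hr RT. Add CellTiter-Glo, 30 min RT; read luminescence.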

Test [4] is described as follows: qHTS assay to identify small molecule agonists of the endoplasmic reticulum stress response signaling pathway - cell viability counter screen (AID 1159517; calls by dose curve; note: series mostly up to about 61 µM; nearly all actives have a fitted effect of over 50% in size). The method, boiled down:
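Cytotoxicity of test compounds toward ESRE-bla HeLa cells was assessed after 5 hr exposure. The luminescent CellTiter-Glo signal was measured 30 min after reagent addition.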

The nature of test [5]: qHTS assay to identify small molecule antagonists of the retinoid-related orphan receptor gamma (ROR-gamma) signaling pathway - cell viability counter screen (AID 1159520). Note: nearly all actives have a fitted effect of over 50% in size. The method, boiled down: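 Tet-on ROR gamma CHO cells (1,000/well) were plated 4 hr, given compounds in DMSO for 2 hr at 37 C, then induced with 1 uM final doxycycline for 16 hr. Viability was read as ATP by CellTiter-Glo luminescence after 30 min.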

Test [6] addresses Nuclear receptor ROR-gamma (Homo sapiens) (UniProt P51449). As to the kind of experiment: qHTS assay to identify small molecule antagonists of the retinoid-related orphan receptor gamma (ROR-gamma) signaling pathway (AID 1159521; note: nearly all actives have a fitted effect of over 50% in size; note: potency is the fitted concentration of half-maximal effect). In outline: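 Luminescence readout (ONE-Glo, 30 min RT) after 16 h doxycycline induction; loss of signal scored as antagonism. CHO cells with TET-inducible RORγ and RORE-LUC reporter; compounds added 2 h before 1 uM final doxycycline.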

Test [7] can be described thus: qHTS assay to identify small molecule agonists of the AP-1 signaling pathway - cell viability counter screen (AID 1159525; calls by dose curve; note: nearly all actives have a fitted effect of over 55% in size). In outline:
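Each titration point was normalised to DMSO and tetra n-octyl ammonium bromide controls. The read was Cell Titer Glo luminescence after 30 min at RT, following 5 h compound exposure of ME-180 AP-1-bla cells at 37 °C.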

Test [8] in a line: qHTS assay to identify small molecule agonists of the RXR signaling pathway - cell viability counter screen (AID 1159529). In outline:
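Luminescence from CellTiter-Glo (30 min, RT) measured viability in the same wells as the beta-lactamase reporter readout. Cells: GeneBLAzer RXR-alpha HEK 293T, 2% charcoal-stripped FBS. Compound exposure 16 hr, 37 C.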

The nature of test [9]: qHTS assay to identify small molecule antagonists of the retinoid acid receptor (RAR) signaling pathway - cell viability counter screen (AID 1159551). Note: nearly all actives have a fitted effect of over 35% in size. In outline:
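Viability of C3RL4 cells is quantified from ATP by luminescence after 6 h treatment at 37 C with compounds and 1 uM retinol.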

The nature of test [10]: qHTS assay to identify small molecule antagonists of the retinoic acid receptor (RAR) signaling pathway (AID 1159552; note: nearly all actives have a fitted effect of over 50% in size). The method, boiled down:
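Luminescence from a RARE luciferase reporter in C3RL4 cells served as read-out. Cells received compounds together with 1 uM final retinol and incubated 6 hr at 37 C before detection reagent was added for 30 min at room temperature.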

The nature of test [11]: qHTS assay to identify small molecule agonists of the retinoic acid receptor (RAR) signaling pathway (AID 1159553). Note: potency is the fitted concentration of half-maximal effect. In outline:
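Compounds dissolved in DMSO were pinned onto C3RL4 cells seeded the previous day, and plates were held 6 hr at 37 C. RARE-driven luciferase output was then read by luminescence.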

Test [12] is described as follows: qHTS assay to identify small molecule antagonists of the estrogen related receptor (ERR) signaling pathway from Tox21 library - cell viability counter screen (AID 1224834). Note: nearly all actives have a fitted effect of over 30% in size. In outline: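 In this quantitative HTS format, ERR cells receive compounds in DMSO and are incubated for 17.5 h at 37 C. Live-cell protease activity is then detected with CellTiter-Fluor.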

Test [13] has as its target Luciferin 4-monooxygenase (Photinus pyralis) (UniProt P08659). As to the kind of experiment: qHTS assay to identify small molecule inhibitors of firefly luciferase (AID 1224835). Note: series mostly up to about 120 µM; nearly all actives have a fitted effect of over 25% in size. In outline:
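Quantitative HTS format; KM concentrations of both substrates. Purified P. pyralis FLuc activity quantified from luminescence images.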

A short description of test [14]: qHTS assay to identify small molecule agonists of the AP-1 signaling pathway (AID 1159526; calls by dose curve).
Test [15] addresses Retinoic acid receptor RXR-alpha (Homo sapiens) (UniProt P19793). As to the kind of experiment: qHTS assay to identify small molecule agonists of the RXR signaling pathway (AID 1159527; calls by dose curve; note: nearly all actives have a fitted effect of over 35% in size; note: potency is the fitted concentration of half-maximal effect). The method, boiled down:
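Agonist mode; 9-cis retinoic acid positive control. HEK 293T UAS-bla reporter cells, 2% charcoal-stripped FBS, 16 hr compound exposure at 37 C/5% CO2. LiveBLAzer B/G FRET substrate 2 hr RT; ex 405, em 460/530 nm.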

Test [16] is described as follows: qHTS assay to identify small molecule antagonists of the estrogen related receptor (ERR) signaling pathway (AID 1224819). The method, boiled down: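 ERR reporter cells were plated at 2,000 cells/well and left 6 h at 37 C/5% CO2 before pin-tool transfer of compounds in DMSO. After 18 h at 37 C, One-Glo was added and luminescence was read 30 min later at room temperature.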

The nature of test [17]: qHTS assay to identify small molecule agonists of the estrogen related receptor (ERR) signaling pathway (AID 1224820). The method, boiled down: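 Luminescence readout (One-Glo, 30 min RT) from NTP-supplied ERR cell line exposed to compounds for 18 h at 37 C. Cells seeded 2,000 per well and pre-incubated 6 h before pin-tool compound transfer.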
The subject of test [18] is estrogen-related receptor alpha (ERRalpha) with PGC-1alpha coactivator, human. As to the kind of experiment: qHTS assay to identify small molecule antagonists of the estrogen related receptor signaling pathway with the pleiotropic PPARgamma coactivator (PGC) (AID 1224821; calls by dose curve). In outline: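 PGC/ERR reporter cells; 6 h pre-incubation 37 C/5% CO2; pin-tool compound in DMSO, 18 h 37 C; One-Glo added, 30 min RT; luminescence read. qHTS antagonist mode.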

The nature of test [19]: qHTS assay to identify small molecule agonists of the estrogen related receptor signaling pathway with the pleiotropic PPARgamma coactivator (PGC) (AID 1224823). In outline: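 Luminescence readout (One-Glo, 30 min RT) from PGC/ERR cell line treated 18 h at 37 C with pin-tool-delivered DMSO compound solutions; cells plated 6 h before dosing. Quantitative HTS format.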
The nature of test [20]: qHTS assay to identify small molecule agonists of the endoplasmic reticulum stress response signaling pathway (AID 1159516; active = well fitted activation curve with a large enough effect in the signal ratio in the repeat runs, not every such curve was filed as active; the % refers to the signal ratio). In outline: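 Beta-lactamase expression from the ER stress response element in HeLa reporter cells is quantified with the LiveBLAzer B/G FRET substrate, read at 405 nm excitation after 2 hr at room temperature, following 5 hr compound treatment at 37 C.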

The structures appear in SMILES notation. Several values for one entry are separate records, joined by “and”; a condition that tells them apart may be missing. Equal entries are not always repeated. Results filed as inconclusive are left out. Some compounds were tested as several samples or in several runs, with calls that do not always agree. Activity calls are given as the source filed them. Unless noted, calls come from the whole dose curve; as a rule, active = well fitted curve in the direction sought with a large enough effect in the repeat runs; inconclusive = weak or mixed curves; inactive = no such curve, though single readings can be large; an effect the other way counts as inactive or inconclusive.

Sequence of Luciferin 4-monooxygenase (Photinus pyralis) (P08659 whole entry, looked up): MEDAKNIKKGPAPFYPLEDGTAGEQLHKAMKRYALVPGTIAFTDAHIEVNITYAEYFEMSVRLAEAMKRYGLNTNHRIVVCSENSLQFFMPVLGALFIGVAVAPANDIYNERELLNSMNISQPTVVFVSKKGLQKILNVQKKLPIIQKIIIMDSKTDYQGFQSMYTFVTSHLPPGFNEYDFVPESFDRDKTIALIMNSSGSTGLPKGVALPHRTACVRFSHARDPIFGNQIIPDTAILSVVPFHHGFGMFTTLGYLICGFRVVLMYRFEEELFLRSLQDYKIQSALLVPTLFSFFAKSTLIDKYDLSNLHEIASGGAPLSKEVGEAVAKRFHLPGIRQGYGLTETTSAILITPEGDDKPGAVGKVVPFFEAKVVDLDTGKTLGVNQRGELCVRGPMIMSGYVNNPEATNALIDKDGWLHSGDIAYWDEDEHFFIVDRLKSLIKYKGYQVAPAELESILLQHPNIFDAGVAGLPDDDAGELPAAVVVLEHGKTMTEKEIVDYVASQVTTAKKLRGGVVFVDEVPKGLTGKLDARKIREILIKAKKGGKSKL
Sequence of Retinoic acid receptor RXR-alpha (Homo sapiens) (P19793 whole entry, looked up): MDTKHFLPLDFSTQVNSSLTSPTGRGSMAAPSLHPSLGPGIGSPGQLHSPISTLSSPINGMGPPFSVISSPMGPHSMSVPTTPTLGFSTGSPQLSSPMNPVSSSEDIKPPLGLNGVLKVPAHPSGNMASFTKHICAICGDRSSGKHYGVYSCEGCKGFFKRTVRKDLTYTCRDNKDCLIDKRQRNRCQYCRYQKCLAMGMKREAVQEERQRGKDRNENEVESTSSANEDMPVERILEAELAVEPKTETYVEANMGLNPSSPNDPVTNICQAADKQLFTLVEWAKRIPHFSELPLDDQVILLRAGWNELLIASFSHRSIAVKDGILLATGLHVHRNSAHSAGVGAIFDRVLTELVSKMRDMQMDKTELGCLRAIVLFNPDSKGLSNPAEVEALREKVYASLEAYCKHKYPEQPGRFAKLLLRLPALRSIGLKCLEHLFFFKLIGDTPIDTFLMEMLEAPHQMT

Regarding `CC(C)(c1ccccc1)c1ccc(Nc2ccc(C(C)(C)c3ccccc3)cc2)cc1`, the Potency entry in [1], in test [2], in [3], in [4], in test [5] and in test [7] was “inactive” in each case. Besides, the Potency entry in test [8], in [9], in [10], in test [11], in [12] and in test [13] was “inactive” throughout. Besides, the Potency in [6] is 24.3 µM (active) and inactive.
`Cc1cccc(O)c1C`: the Potency result in [1], in test [2], in [3], in test [4], in test [5] and in test [6] was “inactive” throughout. For the same molecule, the Potency entry in test [7], in test [14], in [15], in [8], in test [9] and in test [10] was “inactive” in each case. In addition, the Potency result in test [11] and in [12] was “inactive” throughout.
`CCN1CCCC1CNC(=O)c1cc(S(=O)(=O)CC)c(N)cc1OC` (centres undefined): the Potency entry in [1], in test [2], in test [3], in test [4], in test [5] and in [6] was “inactive” each time. The Potency entry in test [7], in test [14], in test [15], in [8], in [9] and in [10] was “inactive” throughout. Moreover, the Potency entry in test [11], in [16], in test [18], in test [12] and in test [13] was “inactive” throughout. The call in test [17] and in [19] was inactive.
For `CC(C)(C)c1ccccc1`, the Potency entry in test [1], in test [2], in [3], in test [4], in test [5] and in test [6] was “inactive” throughout. Besides, the Potency entry in test [7], in test [14], in test [15], in [8], in test [10] and in test [11] was “inactive” in each case. Besides, the Potency result in [12] and in [13] was “inactive” each time.
Turning to `Cc1ccnc2c1NC(=O)c1cccnc1N2C1CC1`, the Potency entry in test [1], in test [2], in test [3], in test [4], in test [5] and in test [6] was “inactive” each time. The Potency result in test [7], in test [14], in test [8], in test [9], in [10] and in [11] was “inactive” throughout. For the same molecule, in [12], the Potency result is “inactive”. Also, the Potency in test [15] is 11.4 µM (active) and inactive.
In the case of `CCC(CO)(CO)COCC(CC)(CO)CO`, the Potency entry in [2], in test [3], in test [4], in test [6], in [7] and in [14] was “inactive” each time. Moreover, the Potency result in test [15], in test [8], in [10], in test [11], in test [12] and in test [13] was “inactive” in each case. Besides, the result in test [20] was inactive.
Regarding `OCC(CO)N[C@H]1C[C@](O)(CO)[C@@H](O)[C@H](O)[C@H]1O`, the Potency result in test [1], in test [2], in [3], in test [4], in test [5] and in [7] was “inactive” in each case. The Potency result in test [14], in test [15], in [8], in [9], in test [10] and in test [11] was “inactive” each time. Further, the Potency entry in test [12] and in test [13] was “inactive” throughout.
Take `COc1ccc(COC(C)=O)cc1`: the Potency result in test [1], in [2], in test [3], in test [4], in test [5] and in test [6] was “inactive” each time. The Potency result in test [7], in test [14], in test [15], in test [8], in test [9] and in test [10] was “inactive” in each case. Further, the Potency result in test [11], in test [12] and in test [13] was “inactive” each time.
Take `COC(c1ccccc1)(c1ccccc1)[C@H](Oc1nc(C)cc(C)n1)C(=O)O`: the Potency result in test [2], in test [3], in [4], in test [5], in [6] and in test [7] was “inactive” throughout. Besides, the Potency result in [14], in [15], in test [8], in test [9], in test [10] and in [11] was “inactive” each time. In addition, the Potency entry in test [12] and in [13] was “inactive” throughout.
For `c1ccc2cc3c(ccc4ccccc43)cc2c1`, the Potency entry in test [1], in test [2], in [3], in test [4], in test [5] and in test [7] was “inactive” in each case. The Potency result in test [14], in [15], in test [8], in test [9], in test [10] and in test [12] was “inactive” throughout. For the same molecule, the Potency in [11] is 2.74 µM (active) and 3.86 µM (active).
With `O=C1NCC2(CCN(CCc3ccccc3)CC2)O1`, the Potency result in [1], in [2], in test [3], in test [4], in test [5] and in test [6] was “inactive” each time. In addition, the Potency result in [7], in [14], in test [15], in test [8], in test [9] and in test [10] was “inactive” throughout. The Potency result in test [11] and in test [12] was “inactive” each time.
Consider `NC(N)=NC(=O)Cc1c(Cl)cccc1Cl`, for which the Potency entry in test [1], in test [3], in test [4], in test [5], in test [7] and in test [14] was “inactive” each time. Moreover, the Potency entry in test [15], in test [8], in test [9], in test [10], in test [11] and in [16] was “inactive” throughout. Also, the Potency entry in test [18], in test [12] and in test [13] was “inactive” each time. The molecule was classed as inactive in [17] and in test [19].
